From PubChem BioAssay AID651642 (Sanford-Burnham Center for Chemical Genomics, 2012)
Active and inactive are the calls of the source.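 The calls were made as follows: active = average half-effect concentration of 10 µM or less in every one of the four cell panels; inactive = the rest.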

tested on: HL-1; assay: protection of cardiomyocytes from stress damage, SAR follow-up, cell-based, panel, H9c2 and HL-1, H2O2, 2-deoxyglucose, ATP luminescence (AID 651642); details: H9c2/HL-1 cardiomyocyte 2-deoxyglucose damage, mean of runs, with 2-deoxyglucose

**Q.** `COc1cc(-c2cc(C(=O)NCC(=O)Nc3cccc(C(C)=O)c3)c3ccccc3n2)cc(OC)c1OC` was tested. Which outcome did it give?
**A.** active

**Q.** For `COc1cc(-c2cc(C(=O)Nc3cccc(C(=O)N4CCOCC4)c3)c3ccccc3n2)cc(OC)c1OC`, which outcome is on record?
**A.** inactive

**Q.** How did the outcome turn out when `COc1cc(-c2cc(C(=O)Nc3cccc(C(=O)NCc4ccccc4)c3)c3ccccc3n2)cc(OC)c1OC` was run?
**A.** active

**Q.** With `COc1ccc2c(c1OC)C(=O)N1c3ccccc3C(=O)N(Cc3cccc(Br)c3)C21` (stereo not drawn) as the compound, how does the outcome read?
**A.** active

**Q.** `CCOC(=O)c1cccc(NC(=O)c2cc(-c3cc(OC)c(OC)c(OC)c3)nc3ccc(F)cc23)c1` was tested. Which outcome did it give?
**A.** inactive

**Q.** `CCOC(=O)c1cccc(NC(=O)c2cc(-c3cc(OC)c(OC)c(OC)c3)nc3ccc(C)cc23)c1` was tested. Which outcome did it give?
**A.** inactive

**Q.** How did the outcome turn out when `COc1cc(-c2cc(C(=O)Nc3cccc(C(=O)O)c3)c3ccccc3n2)cc(OC)c1OC` was run?
**A.** inactive

**Q.** `COc1cc(-c2cc(C(=O)Nc3cccc(C(C)=O)c3)c3cc(Br)ccc3n2)cc(OC)c1OC` was tested. Which outcome did it give?
**A.** inactive

**Q.** `CCOC(=O)c1ccc(NC(=O)c2cc(-c3cc(OC)c(OC)c(OC)c3)nc3ccccc23)cc1` was tested. Which outcome did it give?
**A.** inactive

**Q.** For `COc1ccc2c(c1OC)C(=O)N1c3ccccc3C(=O)N(Cc3ccncc3)C21` (stereo not drawn), which outcome is on record?
**A.** inactive

**Q.** How did the outcome turn out when `COc1cc(-c2cc(C(=O)NCC(=O)Nc3cccc(C(C)=O)c3)c3cc(C)ccc3n2)cc(OC)c1OC` was run?
**A.** inactive

**Q.** Which outcome does the source give for `COc1ccc2nc(-c3cc(OC)c(OC)c(OC)c3)cc(C(=O)Nc3cccc(C(C)=O)c3)c2c1` here?
**A.** inactive

**Q.** For `CCOC(=O)c1cccc(NC(=O)CNC(=O)c2cc(-c3cc(OC)c(OC)c(OC)c3)nc3ccc(C)cc23)c1`, which outcome is on record?
**A.** active
